JMJD2C inh = blocks human GASC-1 demethylase activity. hit rate 0.069% among 330,000. Q9H3R0. AID 2099. inhibition, % at 2.35 µM. GST-JMJD2C(1-420) H3K9me3 demethylation, DELFIA europium;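 active = more than half of a compound's replicate wells show inhibition beyond 50%, single wells judged on their own value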;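 note: signal counts dimethyl H3K9 product captured on neutravidin plate; 0% = median of DMSO wells and 100% = 0.3 times that DMSO median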
PP5 inh = blocks human protein phosphatase 5 activity; P53041; purified PP5c, OMFP substrate fluorescence; inhibition, % at 6.7 µM; hit rate 0.18% among 320,000;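 active = inhibition above the campaign's mean inhibition across all tested compounds plus 3 SD, cut at about 9.5% in these data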;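 note: 0% = DMSO only and 100% = 100 µM cantharidin control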
PP1 counter = PP1-alpha (human) inhibition in PP5 counter-screen | hit rate 0.9% among 320,000 | inhibition, % at 6.7 µM | purified PP1alpha, OMFP fluorescence;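 active = inhibition above the mean inhibition of all tested compounds plus 3 SD, computed separately for each screening campaign, cut at about 15% in these data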
Target sequence (P62136 whole entry, looked up): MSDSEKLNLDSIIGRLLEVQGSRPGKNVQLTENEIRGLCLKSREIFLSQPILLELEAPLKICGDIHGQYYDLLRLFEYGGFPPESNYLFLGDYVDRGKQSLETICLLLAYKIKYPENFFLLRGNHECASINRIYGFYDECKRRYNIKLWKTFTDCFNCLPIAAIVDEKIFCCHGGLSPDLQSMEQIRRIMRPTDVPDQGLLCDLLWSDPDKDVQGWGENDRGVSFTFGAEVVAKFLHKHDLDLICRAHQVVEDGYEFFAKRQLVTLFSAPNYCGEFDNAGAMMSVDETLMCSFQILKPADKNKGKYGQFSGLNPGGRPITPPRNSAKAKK
KLK7 zymogen act = activators of human kallikrein-7 zymogen; activation, % at 7 µM; P49862; hit rate 0.9% among 370,000; purified proKLK7, EDANS-DABCYL substrate fluorescence; 100% is mature enzyme control, 0% vehicle;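 active = activation above the mean of all tested compounds plus 3 SD, computed per campaign excluding outliers beyond control limits, cut at about 13% in these data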
Target sequence (P49862 whole entry, looked up): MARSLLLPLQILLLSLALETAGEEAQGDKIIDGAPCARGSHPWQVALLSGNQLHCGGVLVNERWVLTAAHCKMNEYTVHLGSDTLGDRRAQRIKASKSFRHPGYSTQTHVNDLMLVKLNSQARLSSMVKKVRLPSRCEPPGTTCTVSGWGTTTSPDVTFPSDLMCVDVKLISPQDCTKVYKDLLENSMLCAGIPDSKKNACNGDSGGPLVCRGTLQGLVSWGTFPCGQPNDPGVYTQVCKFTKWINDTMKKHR
Rev-erbA mod = Rev-erb alpha (human) modulation; P20393; Rev-erbα–FITC-DNA binding, fluorescence polarization, 90 min; activity, % at 10 µM; hit rate 0.79% among 370,000;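 active = activity above about 14%, limit read from the data; passing the limit was not always enough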;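 note: 0% = DMSO wells with 35 nM protein and 100% = DMSO wells with 750 nM protein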
PG9 Ab binder = small molecules binding HIV-1 gp120 antibody PG9 | hit rate 0.43% among 360,000 | AID 624416 | TR-FRET gp120-PG9 antibody binding | inhibition, % at 6.7 µM; in the data active = inhibition above about 8.5%
Rev-erbA confirm = confirmation of modulators of human Rev-erb alpha DNA binding; shares compounds with Rev-erbA mod; Rev-erb alpha FITC-DNA binding, fluorescence polarization, 90 min; activation, % at 25 µM; hit rate 61% among 3,000; AID 1259319;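 active = activation at or above a set limit, or at least 3 SD above the negative control mean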;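 note: 0% = 35 nM protein with DMSO and 100% = 750 nM protein high control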
RORg DNA counter = RORgamma DNA-binding activity, dose-response counter-screen | shares compounds with Rev-erbA mod | purified RORgamma protein-FITC-DNA binding, fluorescence polarization | IC50, µM | hit rate 8% among 910;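 active = Compounds whose fitted half-maximal concentration for disrupting protein-DNA binding is below 10 micromolar; the record names Rev-erb in its text, so the target is in doubt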
Numbers without * were called inactive; / = no result given. A selection: hits, their analogues and other compounds. The true share with any hit is near 2.8%.

SMILES	JMJD2C inh	PP5 inh	PP1 counter	KLK7 zymogen act	Rev-erbA mod	PG9 Ab binder	Rev-erbA confirm	others
CCOC(=O)[C@@]12CN(C(=O)OC(C)(C)C)CC=C1N(Cc1ccc(OC)cc1)C(=O)[C@H]2CC(=O)NCc1cccc(C(F)(F)F)c1	/	/	/	1	3	/	/
CCOC(=O)/C(=C\C=C1/Sc2ccccc2N1CC)C(C)=O	5	5	7	0	27*	-13	6
O=C(NC(C(=O)N/N=C/c1cccc2ccccc12)c1n[nH]c(=O)c2ccccc12)c1ccccc1 (centres undefined)	-2	4	5	-6	3	-1	/
CC(=O)Nc1ccc(-c2cc(-c3ccc(NC(C)=O)cc3)nc(-c3ccccc3)n2)cc1	-1	0	-5	-3	41*	-2	24*
Cc1csc2ncc(C(=O)Nc3ccc4c(c3)OCCO4)c(=O)n12	-1	-1	-5	0	28*	1	14*
COc1ccc(CCNc2nc(-c3ccncc3)cs2)cc1OC	-10	-1	-1	0	-3	0	/
COc1ccc(C(=O)Nc2sc3c(c2C(=O)NCc2ccco2)CCCC3)cc1OC	-5	2	-2	-30	26*	1	13
CN(C)c1ccc(/C=C(/C(=O)c2ccc(Cl)cc2Cl)n2cncn2)cc1	1	2	3	0	21*	-2	18*
O=S(=O)(c1ccc(NC(=S)N/N=C/c2ccc(O)c(O)c2)cc1)N1CCOCC1	-7	1	-2	1	3	-1	/
O=C(NN1CCOCC1)c1cc(-c2ccc(Br)s2)nc2ccccc12	7	0	-6	0	32*	-10	7
Cc1nn2c(N)c(C#N)cnc2c1-c1ccc(Cl)cc1	-1	-2	-2	0	51*	0	34*	RORg DNA counter=>40
O=C(N=c1ccn(-c2nc3ccccc3nc2NS(=O)(=O)c2ccccc2)cc1)c1cccs1	-3	4	0	-1	174*	2	145*	RORg DNA counter=>40
Cc1cc(C)c(NC(=O)COc2ccccc2C(=O)Nc2ccc3c(c2)oc2ccccc23)c(C)c1	14	1	-1	0	32*	0	37*	RORg DNA counter=>40
CCOC(=O)C1=C(CSc2nc(C)cc(C)c2C#N)OC(N)=C(C#N)C1c1cccs1 (centres undefined)	/	2	-1	/	/	/	/
CC(=O)c1cc2c(cc1NC(=O)c1cccc(S(=O)(=O)N3CCN(C)CC3)c1)OCO2	-4	0	-3	-1	20*	2	5
COc1ccc(C)cc1NC(=O)c1cc2c(=O)n3ccccc3nc2n1C	/	0	0	9	23*	1	55*	RORg DNA counter=>40
O=c1cc(N2CCN(c3cccc(Cl)c3Cl)CC2)[nH]c(=O)n1C1CCCCC1	/	/	/	/	-3	/	/
Brc1ccc(-c2csc(N3CCC(c4nn[nH]n4)CC3)n2)cc1	/	/	/	/	-7	/	/
O=C(CSc1nnc(-c2ccc(Cl)cc2)n1C1CCCCC1)NN=Cc1c(O)ccc2ccccc12	/	/	/	-3	-6	/	/
CN(CCO)c1ccc(C=NNc2ccc([N+](=O)[O-])cc2S(=O)(=O)Nc2ccccc2C(=O)O)cc1	14	/	/	0	21*	-2	4
CCO[C@@H](Cc1ccc(OCCc2ccc(OS(C)(=O)=O)cc2)cc1)C(=O)O	/	/	/	/	-4	/	/
Brc1cccc(-c2nc3cccnc3nc2-c2cccc(Br)c2)c1	-19	3	4	-1	14*	-1	6
CC(=O)c1cnc2cc(-c3ccc(Cl)cc3)nn2c1C	-3	5	5	0	28*	1	10
CC(C)c1cc(C(=O)OCC(=O)NC(=O)NCc2ccco2)c(O)c(C(C)C)c1	3	1	1	0	16*	-2	6
CCOC(=O)c1c(NC(=O)Cn2cnc3sc(C)c(-c4ccccc4)c3c2=O)sc(C)c1C	-6	0	0	0	0	-1	/
SMILES	JMJD2C inh	PP5 inh	PP1 counter	KLK7 zymogen act	Rev-erbA mod	PG9 Ab binder	Rev-erbA confirm	others
CC(=O)C1CCC2C3CCC4=CC(=O)C=CC4(C)C3C(=O)CC12C (centres undefined)	/	/	/	1	-1	3	/
CCN(CC)CCn1c(SCC(=O)Nc2ccc(F)cc2)nc2c(sc3ccccc32)c1=O	-6	2	1	/	/	/	/
CCC1CCc2c(sc(NC(=O)c3cccnc3)c2C(N)=O)C1 (centres undefined)	4	0	-2	0	27*	1	6
O=C(CSc1nc2ccccc2nc1N1CCOCC1)NCc1ccc(Cl)cc1Cl	/	/	/	0	8	/	/
O=C(CCc1ccccc1)N[C@H]1[C@@H](OC(=O)c2ccc([N+](=O)[O-])cc2)CCC[C@]12C(=O)N(Cc1ccccc1)c1ccccc12	/	/	/	0	4	/	/
Cc1cc(N(C)C(=O)c2ccc3c(c2)S(=O)(=O)c2cc(Cl)ccc2C3=O)c(C(F)(F)F)o1	-2	/	/	0	20*	-3	20*
Cc1ccc(C)c(OCc2nnc(NC(=O)c3ccc4c(c3)OCO4)s2)c1	-1	-1	-6	-1	30*	1	10
Cc1cc(N2CCOCC2)ccc1/C=C1\NC(=O)N(CC(=O)Nc2ccc(F)cc2)C1=O	2	2	9	0	-3	-1	/
CCN(CC)c1ccc(C(=O)OCc2cc(=O)oc3cc(O)ccc23)cc1	1	1	3	-55	33*	3	17*
CCC(=O)Oc1ccc2oc(=O)cc(C)c2c1	6	-1	-2	1	2	-1	/
CCCNC(=O)c1nn2c(C(F)(F)F)cc(-c3ccccc3)nc2c1Br	-6	2	0	0	28*	-6	21*
COCCCNC(=O)C[C@H]1C[C@@]2(C(=O)OC)C(=C[C@H](C(C)C)O[C@@H]2C2CC2)N(Cc2cccc3ccccc23)C1=O	/	/	/	0	5	/	/
O=C1/C(=C/c2ccc(N3CCCC3)cc2)NC(=S)N1C1CC1	/	4	-1	0	27*	-9	27*
O=C(O)Cc1cccc(-c2ccccc2)c1	/	/	/	/	2	/	/
COc1cc(/C=N\NC(=O)C2COc3ccccc3O2)cc(OC)c1O (centres undefined)	5	-1	-3	-8	0	-3	/
C=CCN1[C@H](CC(C)C)COc2cc(F)ccc2S1(=O)=O	/	/	/	-1	13	/	/
N#Cc1nc(-c2ccc(OCc3ccc(Cl)cc3)cc2)oc1N1CCOCC1	-5	-1	1	-1	38*	-1	-3
COC(=O)[C@]12C[C@H](CC(=O)N3CCCC3)C(=O)N(Cc3cccc4ccccc34)C1=C[C@H](C(C)(C)C)O[C@@H]2C	/	/	/	0	2	/	/
Nc1c(C(=O)NCCN2CCOCC2)c2nc3ccccc3nc2n1-c1ccc2c(c1)OCO2	5	5	5	0	-1	-4	/
CCNC(=O)OC[C@H]1O[C@H](C#Cc2ccc(C(C)(C)C)cc2)C=C[C@H]1OC(C)=O	/	/	/	0	6	-2	/
O=c1[nH]cnc2c1sc1nc(-c3ccccc3)c3c(c12)CCCC3	14	3	1	-5	18*	0	9
Cc1ccccc1Nc1c(-c2cccnc2)nc2ccccn12	-5	1	-9	0	0	0	/

Bioassay records deposited in PubChem BioAssay by several laboratories.
